Entries with a potency or affinity are not part of this list. Inconclusive results are not listed. Calls of active or inactive are those of the source. How the calls were made is not given here.
Assay: non-specific cell cytotoxicity, dose response, cytotoxicity control for PAX8 inhibitor project, plate reader, dry powder samples (AID 743021)
Conditions: cell line, non-specific cytotoxicity counter-screen; series mostly up to 35 µM
In the case of `O=C(Nc1cccc(NC(=O)c2cccs2)c1)c1ccc([N+](=O)[O-])o1`, the outcome is reported as “inactive”.
In the case of `C=C(C)c1nc(Oc2ccccc2)nc(Oc2ccccc2)n1`, the outcome is reported as “inactive”.
For `C[C@@H]1CN([C@@H](C)CO)C(=O)Cc2cc(NC(=O)CCC(F)(F)F)ccc2O[C@H]1CN(C)Cc1ccc(-c2ccccc2)cc1`, the outcome was “inactive”.
In the case of `COc1cccc(S(=O)(=O)N2CC[C@H]3[C@@H](CO)N(C)c4ccc(C#Cc5ccc(F)cc5)cc4[C@H]32)c1`, the outcome is reported as “inactive”.
For `C[C@@H]1CCCCO[C@H](CN(C)Cc2ccc(C(F)(F)F)cc2)[C@H](C)CN([C@H](C)CO)C(=O)c2cc(NS(=O)(=O)c3ccccc3)ccc2O1`, the outcome was “inactive”.
With `O=S(=O)(c1ccccc1F)N1CC[C@@H]2[C@@H](CO)Nc3ccc(C4=CCCCC4)cc3[C@@H]21` the outcome was “inactive”.
In the case of `CN1c2ccc(-c3cccc(F)c3)cc2[C@@H]2[C@@H](CCN2C(=O)Cc2ccccc2)[C@@H]1CO`, the outcome is reported as “inactive”.
In the case of `CCc1cc(-c2n[nH]c(C)c2-c2nc3ccccc3n2C)c(O)cc1O`, the outcome is reported as “inactive”.
In the case of `COc1ccc(NC(=O)Nc2ccc3c(c2)C(=O)N([C@@H](C)CO)C[C@@H](C)[C@@H](CN(C)CC2CCCCC2)OCCCC[C@@H](C)O3)cc1`, the outcome is reported as “inactive”.

Assay: IGROV1 ovarian cancer cell cytotoxicity, dose response, PAX8 inhibitor project, plate reader, dry powder samples (AID 743043);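 further: more negative means fewer viable cells or more cytotoxicity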
Conditions: series mostly up to 35 µM
With `C[C@@H]1CCCCO[C@@H](CN(C)Cc2ccc(C(F)(F)F)cc2)[C@@H](C)CN([C@@H](C)CO)C(=O)c2cc(NS(=O)(=O)c3ccc(F)cc3)ccc2O1` the outcome was “inactive”.
For `C[C@H](CO)N1C[C@H](C)[C@H](CN(C)S(=O)(=O)c2ccc(Cl)cc2)OCCCC[C@H](C)Oc2ccc(NS(=O)(=O)c3ccc(F)cc3)cc2C1=O`, the outcome was “inactive”.
With `Cc1noc(C)c1S(=O)(=O)N(C)C[C@@H]1OCCCC[C@H](C)Oc2ccc(NS(=O)(=O)c3ccc(Cl)cc3)cc2C(=O)N([C@H](C)CO)C[C@@H]1C` the outcome was “inactive”.
In the case of `C[C@@H]1CCCCO[C@H](CN(C)Cc2ccc(Cl)c(Cl)c2)[C@H](C)CN([C@@H](C)CO)C(=O)c2cc(NC(=O)Nc3ccccc3)ccc2O1`, the outcome is reported as “inactive”.
For `C[C@@H]1CCCCO[C@H](CN(C)Cc2ccc(C(F)(F)F)cc2)[C@H](C)CN([C@@H](C)CO)C(=O)c2cc(NS(=O)(=O)c3cccs3)ccc2O1`, the outcome was “inactive”.
In the case of `CCCNC(=O)Nc1ccc2c(c1)OC[C@H](C)N(Cc1ccc(-c3ccccn3)cc1)C[C@@H](C)[C@@H](OC)CN(C)C2=O`, the outcome is reported as “inactive”.
For `C[C@@H]1CN([C@H](C)CO)C(=O)c2cc(NC(=O)Nc3ccc(F)cc3)ccc2O[C@@H](C)CCCCO[C@@H]1CN(C)Cc1ccc2c(c1)OCO2`, the outcome was “inactive”.
For `C[C@@H]1CN([C@H](C)CO)C(=O)Cc2cc(NC(=O)Nc3ccc(F)cc3)ccc2O[C@H]1CN(C)Cc1ccc(Cl)c(Cl)c1`, the outcome was “inactive”.
For `C[C@@H]1CCCCO[C@@H](CN(C)Cc2ccc(C(F)(F)F)cc2)[C@@H](C)CN([C@@H](C)CO)C(=O)c2cc(NS(=O)(=O)c3ccccc3)ccc2O1`, the outcome was “inactive”.
For `O=C(C[C@H]1CC[C@H]2[C@@H](COC[C@@H](O)CN2Cc2ccc(Oc3ccccc3)cc2)O1)N1CCCCC1`, the outcome was “inactive”.
With `C[C@@H]1CN([C@H](C)CO)S(=O)(=O)c2ccc(C#CC3CCCC3)cc2O[C@@H]1CN(C)C(=O)Cc1ccncc1` the outcome was “inactive”.
For `COc1ccc(NC(=O)Nc2ccc3c(c2)CC(=O)N([C@H](C)CO)C[C@@H](C)[C@@H](CN(C)Cc2ccc(Oc4ccccc4)cc2)O3)cc1`, the outcome was “inactive”.
For `C[C@@H]1CCCCO[C@@H](CN(C)C(=O)Nc2cccc3ccccc23)[C@H](C)CN([C@H](C)CO)C(=O)c2cc(NS(=O)(=O)c3ccccc3)ccc2O1`, the outcome was “inactive”.
With `O=C(Nc1ccc(Cl)c(Cl)c1)N[C@@H]1CC[C@H](CCn2cc(C3CCCCC3)nn2)O[C@H]1CO` the outcome was “inactive”.
With `C[C@@H]1CCCCO[C@H](CN(C)Cc2ccc(C(F)(F)F)cc2)[C@H](C)CN([C@H](C)CO)C(=O)c2cc(NS(=O)(=O)c3cccs3)ccc2O1` the outcome was “inactive”.
For `C[C@H](CO)N1C[C@H](C)[C@@H](CN(C)S(=O)(=O)c2ccc(Cl)cc2)OCCCC[C@H](C)Oc2ccc(NS(=O)(=O)c3ccc(Cl)cc3)cc2C1=O`, the outcome was “inactive”.
With `C[C@@H]1CN([C@@H](C)CO)C(=O)Cc2cc(NC(=O)CCC(F)(F)F)ccc2O[C@H]1CN(C)Cc1ccc(-c2ccccc2)cc1` the outcome was “inactive”.
In the case of `COc1cccc(S(=O)(=O)N2CC[C@H]3[C@@H](CO)N(C)c4ccc(C#Cc5ccc(F)cc5)cc4[C@H]32)c1`, the outcome is reported as “inactive”.
For `C[C@@H]1CCCCO[C@H](CN(C)Cc2ccc(C(F)(F)F)cc2)[C@H](C)CN([C@H](C)CO)C(=O)c2cc(NS(=O)(=O)c3ccccc3)ccc2O1`, the outcome was “inactive”.
With `O=S(=O)(c1ccccc1F)N1CC[C@@H]2[C@@H](CO)Nc3ccc(C4=CCCCC4)cc3[C@@H]21` the outcome was “inactive”.
With `CN1c2ccc(-c3cccc(F)c3)cc2[C@@H]2[C@@H](CCN2C(=O)Cc2ccccc2)[C@@H]1CO` the outcome was “inactive”.
With `COc1ccc(NC(=O)Nc2ccc3c(c2)C(=O)N([C@@H](C)CO)C[C@@H](C)[C@@H](CN(C)CC2CCCCC2)OCCCC[C@@H](C)O3)cc1` the outcome was “inactive”.
